Laboratory results as given in PubChem BioAssay AID602254 (Broad Institute, 2012).
Among all 1,000 compounds or so, fewer than 10 were called active.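 Rule for the calls: active = fitted half-maximal concentration no higher than twice the top valid tested dose, with signal falling; inconclusive = flat curve with 30 to 70% inhibition, or poor fit; inactive = the rest.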 A selection follows. Results with a measured potency or affinity are listed apart.

molecular target: Golgi-associated PDZ and coiled-coil motif-containing protein (Homo sapiens) (UniProt Q9HD26); assay: CAL PDZ domain peptide-binding inhibitors, dose response, biochemical, fluorescence polarization, untagged CAL PDZ, cherry-pick, set 2 (AID 602254); settings: Purified CAL PDZ, TMR peptide fluorescence polarization; series mostly up to 60 µM;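 note: more negative means stronger blocking of peptide binding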

outcome, inactive:
COc1ccccc1C(=O)Nc1cccc2nc(C)ccc12, O=C(Nc1ccc(F)cc1)C1CCCN1S(=O)(=O)c1cccc2nsnc12 (centres undefined), Cc1ccc(N(C)C(=O)C2CCCN2S(=O)(=O)c2cccc3nsnc23)cc1 (centres undefined), O=C(Nc1cccc(O)c1)c1ccc(NC(=O)C2CCCO2)cc1 (centres undefined), CC(=O)Nc1ccc(NC(=O)COC(=O)COc2ccc3ccccc3c2)cc1, COc1ccccc1CNC(=O)COC(=O)CC1CC2CCC1C2 (centres undefined), Cc1ccc(S(=O)(=O)Nc2c(C)n(C)n(-c3ccccc3)c2=O)cc1, C=CC(=O)NCc1ccc(-c2csnn2)cc1, CC(=O)NC(Cc1ccccc1)C(C)=O (centres undefined), CCSc1nnc(NC(=O)CN2C(=O)NC3(CCCC3)C2=O)s1, COc1ccc(NC2CCCN(C(=O)c3csc(C(C)C)n3)C2)cc1 (centres undefined), O=C1OC(CO)CN1Cc1ccccc1 (centres undefined), O=S1(=O)c2c(F)cccc2OC(COCc2ccccc2)CN1C1CCCC1 (centres undefined), Cc1ccc(C)c(N(CC(=O)N2CCCC2)S(C)(=O)=O)c1, COc1ccc(NC(=O)n2ncc3c(C)cccc32)cc1, O=C(O)c1c(-c2ccc(Cl)cc2)cn2ccccc12, O=C(NCc1ccncc1)C(=O)N/N=C/c1ccccn1, O=C(COC(=O)COc1ccc(Br)cc1)NCC1CCCO1 (centres undefined), CCCCN1CC(COCc2ccccc2)Oc2cccc(F)c2S1(=O)=O (centres undefined), COc1ccccc1C(=O)Nc1ccc2c(c1)nc(CN1CCCCC1)n2C, COC(=O)Cc1ccc(NC(=S)Nc2cccc(C)n2)cc1, O=C(CN1CCC(n2nnc3cc(C(F)(F)F)ccc32)CC1)Nc1ccc2c(c1)OCCO2, CCOC(=O)C(/C=N/c1cc(C)nn1-c1ccccc1)=C(\C)O, CCc1ccc(C(=O)NNC(=O)c2c(CC)noc2C)cc1, COc1ccc(/C=N/N2CCN(Cc3ccc(C)cc3)CC2)cc1Br, Cc1ccc(C(=O)NN2C(=O)c3ccc(S(=O)(=O)c4ccc(C(=O)O)cc4)cc3C2=O)cc1, CC(C)CNC(=O)NC(=O)COC(=O)COc1ccc(Cl)cc1Cl, COc1ccccc1C(=O)Oc1ccccc1C(=O)Nc1ccccc1, O=C(O)Cc1sc(-c2ccc(Cl)cc2)nc1-c1ccccc1, Cc1ccc2nc(NC(=O)COC(=O)c3ccncc3)sc2c1, Cc1noc(C)c1COc1cccc(C(=O)OC(C)C#N)c1 (centres undefined), COc1ccc(CN2CCNC(=O)C2CC(=O)NC2CCCCCCC2)cc1OC (centres undefined), CCC(C)(C(=O)NC1CCCCC1)N(C)C(=O)c1ccccn1 (centres undefined), Cc1cc(CN(C)C(=O)C2CCC(=O)N(CCc3cccc(F)c3)C2)on1 (centres undefined), Cc1onc(-c2c(Cl)cccc2Cl)c1C(=O)N1CCN(c2ncccn2)CC1, CC(C)c1ccc(S(=O)(=O)N2CCN(C(=O)c3cccc(F)c3)CC2)cc1, Cc1ccc(/C=N/N(C)S(=O)(=O)c2ccc(C)cc2)cc1, CCOc1ccc(NC(=O)CCN2CCN(S(=O)(=O)c3ccc(F)cc3)CC2)cc1, Cc1ccccc1C(=O)c1cccn1CC(=O)NCCC1=CCCCC1, COc1ccccc1NC(=O)C1CCN(C(=O)NCc2ccccc2)CC1, CCSc1ccccc1C(=O)NCCc1ccccc1, COc1ccc(C)cc1NC(=O)Cn1c(=O)oc2ccccc21, O=C(NNC(=O)C1CCC1)c1ccc(Br)cc1, CC1CCN(C(=O)COc2ncnc3ccccc23)CC1, COc1ccc(CCC(=O)Nc2ncc(C)s2)cc1OC, CC(=O)Nc1ccc(NCC(=O)c2ccccc2)cc1, O=C(Oc1ccccc1)N1CCOCC1, CCCN1CCN(S(=O)(=O)c2ccc3c(c2)CCC(=O)N3)CC1, COC(=O)c1c(NC(=O)CN(C)CC(=O)Nc2ccc(C)cc2)sc2c1CCC(C)C2 (centres undefined), CCOC(=O)Cn1c(=O)oc2cc(S(=O)(=O)N(C)Cc3ccccc3)ccc21, CC(C)Oc1cccc(C(=O)C2CCCN(C(=O)CCn3cnnn3)C2)c1 (centres undefined), CC1CCC(NC(=O)c2nn(C)c3c2CSc2ccccc2-3)CC1 (centres undefined), CCOC(=O)c1ccc(S(=O)(=O)NCC(C)(C)N2CCOCC2)cc1, c1ccc(CN2CCCC3(CCCN(Cc4nc(COc5ccccc5)no4)C3)C2)cc1 (centres undefined), O=C(COc1ccc(Cl)cc1)Nc1cc(NC(=O)COc2ccc(Cl)cc2)cc(C(=O)O)c1, CN(Cc1cnccn1)Cc1nc(Cc2ccccc2F)no1, CCCNC(=O)C1CCC(CNS(=O)(=O)c2ccc3c(c2)CC(C)N3C(C)=O)CC1 (centres undefined), Fc1ccc(Cn2cc(C(=S)N3CCOCC3)c3ccccc32)cc1, CCC(=O)N1CCc2cc(Br)cc(S(=O)(=O)N3CCCCC3CC)c21 (centres undefined), CC1CCN(Cc2nnnn2CCCC(=O)NCCc2cnn(C)c2)CC1, Cc1ccc(O)c(-c2cc(-c3cccc(Br)c3)n[nH]2)c1, C=CCc1ccc(OCCCCN2CC(C)OC(C)C2)c(OC)c1 (centres undefined), Cc1noc(NS(=O)(=O)c2ccc(NC(=O)c3ccc(N(C)C)cc3)cc2)c1C, Cc1ccc(NC(=O)CN(C)C(=O)COc2cccc3ccc(C)nc23)cc1, COc1ccc(-c2[nH]ncc2CNC(C)CCn2cccn2)cc1F (centres undefined), Cc1ccc(N2CCN(CCCCN3C(=O)C4CCCN4C3=O)CC2)cc1 (centres undefined), COc1ccc(-c2csc(N3C(=O)CNC3=S)n2)cc1, N#Cc1ccc(NC(=O)NN2CCCCCC2)cc1, CCN1CCCc2cc(CN(CCN3CCOCC3)C(=S)Nc3cccc(C)c3)ccc21, N/N=C(\c1ccccc1)c1cc(Br)ccc1N, COc1ccc(NC(=O)Oc2cc(C)ccc2C(C)C)cc1, OCCCc1cn(Cc2ccccc2)c2ccccc12, O=C(Cn1cccc1C(=O)c1ccccc1)NCc1ccccc1Cl, CC(C)(C)c1cc(C(=O)NNc2cccc(Cl)c2)n(Cc2ccccc2)n1, O=C(NCc1ccc(F)cc1)c1c2c(nc3ccccc13)CCN(Cc1ccccc1)C2, CC(C)CC1NC(=O)N(CC(=O)N(C)C2CCCCC2)C1=O (centres undefined), N#Cc1c(N)c(C#N)c(-c2ccc(O)cc2)c2c1CCCC2, Cc1cccc(C)c1NC(=S)NC(C)(C)CO, CC(C)(C)OC(=O)n1cc(C(=O)c2ccccc2O)cn1, Cc1cc(Nc2ccccc2Cl)nc(-c2ccccc2O)n1, CN(C)CCCNC(=S)Nc1ccc(Oc2ccccc2)cc1, COC(=O)c1ccc(NC(=S)Nc2cccc(C)n2)cc1, Cc1cc(C)nc(NCC(O)CNc2ccccc2C)n1 (centres undefined), Cc1ccc(Cl)c(NC(=O)COC(=O)C2CCC2)c1Cl, COC(=O)c1cc2ccsc2n1Cc1cccc(F)c1, O=S(=O)(NC1CCCC1)c1ccc(-n2cnnn2)cc1, COc1ccc(Cl)cc1C(=O)NNC(=O)CNC(=O)c1ccc(C)s1, COc1ccc(CCNS(=O)(=O)c2ccc(-n3cnnn3)c(OC)c2)cc1OC, COc1ccccc1C(=O)NC(CCSC)C(=O)NC1CC1 (centres undefined), COc1ccc(OCCSc2nnc(C(C)NC(=O)c3ccccc3F)n2C)cc1 (centres undefined), COc1ccc(NC(=O)Nc2nnc(C(C)(C)C)s2)cc1, CCSc1nnc(NC(=O)CCNC(=O)c2ccccc2Cl)s1, O=C(CNC(=O)CNC(=O)c1ccc(Cl)cc1Cl)NCc1cccc(Cl)c1, O=C(O)CC(CNC(=O)C1CCCN1C(=O)OCc1ccccc1)c1ccccc1 (centres undefined), CC(=O)c1cc(Cl)ccc1OCC(=O)Nc1cccc(S(=O)(=O)N2CCCC2)c1, O=C(COc1ccc2c(c1)OCO2)Nc1nccs1, COC(=O)c1ccc(CN2C(=O)c3ccccc3S2(=O)=O)cc1, CCc1nnc(NC(=O)c2cc(S(=O)(=O)N3CCCCC3)ccc2C)s1, COC(=O)c1cc(S(=O)(=O)N2CCCC(C)C2)c[nH]1 (centres undefined)
